# Test results published in PubChem BioAssay AID651768 (National Center for Advancing Translational Sciences (NCATS), 2012).
# About 1,700 (0.47%) of roughly 360,000 compounds were called active. Inconclusive results (about 2%) are left out. Only a selection was taken, and actives are over-represented in it overall. Values without a mark were called inactive. Calls come from the whole dose curve; as a rule, active = well fitted inhibition curve with a large enough effect; inconclusive = small, poorly fitted or top-dose-only effect; inactive = no such curve, though single readings can be large or run the other way.
# Target: Bifunctional 3'-5' exonuclease/ATP-dependent helicase WRN (Homo sapiens) (UniProt Q14191)
# Sequence (Q14191 whole entry, looked up): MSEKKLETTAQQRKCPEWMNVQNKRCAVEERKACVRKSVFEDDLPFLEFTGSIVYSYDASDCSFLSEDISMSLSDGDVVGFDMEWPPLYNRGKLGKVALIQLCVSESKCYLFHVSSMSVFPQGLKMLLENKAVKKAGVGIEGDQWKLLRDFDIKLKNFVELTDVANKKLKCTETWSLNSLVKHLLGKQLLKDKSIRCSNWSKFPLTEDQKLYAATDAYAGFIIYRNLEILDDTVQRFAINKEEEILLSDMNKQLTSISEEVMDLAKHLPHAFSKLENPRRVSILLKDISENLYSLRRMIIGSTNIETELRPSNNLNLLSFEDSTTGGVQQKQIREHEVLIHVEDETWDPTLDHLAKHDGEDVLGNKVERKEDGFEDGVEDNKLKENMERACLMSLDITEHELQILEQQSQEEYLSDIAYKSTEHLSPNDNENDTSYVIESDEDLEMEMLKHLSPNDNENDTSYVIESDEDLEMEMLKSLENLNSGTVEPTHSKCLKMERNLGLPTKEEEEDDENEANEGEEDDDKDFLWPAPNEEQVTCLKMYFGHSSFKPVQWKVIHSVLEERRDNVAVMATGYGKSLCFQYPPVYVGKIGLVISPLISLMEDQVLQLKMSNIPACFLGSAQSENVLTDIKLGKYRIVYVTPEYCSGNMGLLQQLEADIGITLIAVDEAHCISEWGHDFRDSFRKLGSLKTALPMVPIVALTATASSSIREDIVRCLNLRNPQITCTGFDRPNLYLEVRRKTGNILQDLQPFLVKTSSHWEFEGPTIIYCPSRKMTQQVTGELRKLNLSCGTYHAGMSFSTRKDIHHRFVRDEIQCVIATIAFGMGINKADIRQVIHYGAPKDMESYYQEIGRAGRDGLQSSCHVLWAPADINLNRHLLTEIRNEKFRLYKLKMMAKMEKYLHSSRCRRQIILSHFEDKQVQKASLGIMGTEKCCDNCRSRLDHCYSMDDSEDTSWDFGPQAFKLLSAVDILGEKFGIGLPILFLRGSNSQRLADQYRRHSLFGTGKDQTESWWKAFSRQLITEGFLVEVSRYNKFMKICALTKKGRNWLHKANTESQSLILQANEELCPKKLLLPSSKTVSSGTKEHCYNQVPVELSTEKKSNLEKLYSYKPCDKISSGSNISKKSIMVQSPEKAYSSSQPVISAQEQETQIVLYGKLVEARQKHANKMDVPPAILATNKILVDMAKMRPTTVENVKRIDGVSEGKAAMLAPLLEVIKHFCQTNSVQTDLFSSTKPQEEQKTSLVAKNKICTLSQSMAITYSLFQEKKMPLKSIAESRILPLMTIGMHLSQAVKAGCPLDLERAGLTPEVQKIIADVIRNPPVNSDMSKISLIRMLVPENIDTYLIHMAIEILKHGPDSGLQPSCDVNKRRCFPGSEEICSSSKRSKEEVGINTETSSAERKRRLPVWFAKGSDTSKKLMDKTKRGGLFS
# Test: qHTS for Inhibitors of WRN Helicase; note: nearly all actives have a fitted effect of over 55% in size
# Settings: WRN helicase unwinding, fluorescent forked duplex, kinetic; series mostly up to 114 µM; activity change, negative = inhibition: at the top concentration
# Source text: Inhibition of DNA repair is proposed as a strategy for combating cancer. Synthetic lethality is an approach that exploits preexisting DNA repair deficiencies in certain tumors to develop inhibitors of DNA repair pathways that compensate for the tumor-associated DNA repair deficiency. Because helicases play critical roles in the DNA damage response and in DNA repair, particularly in actively dividing and replicating cells, characterization of synthetic lethal relationships of DNA helicases may be of value in developing improved anticancer treatment strategies; moreover, small molecules that specifically target a given DNA helicase may be useful for understanding its role in cellular nucleic acid metabolism. The goal of this project is to identify small molecule, non-covalent chemical inhibitors of the Werner syndrome (WS) helicase (WRN), which plays an important role in cell proliferation, the replication stress response, and DNA repair. […] The WRN gene product that is defective in the chromosomal instability disorder has DNA helicase and exonuclease activities and interacts with a number of nuclear proteins to maintain genomic stability. We will employ an optimized high-throughput screening assay that utilizes a fluorescence intensity modulation scheme with a fluorophore and quencher positioned near one another within a duplex deoxyoligonucleotide that contains a single forked structure. After a high-throughput screen of the ~350,000-member Molecular Libraries Small Molecule Repository (MLSMR) collection, followed by data analysis and hit selection, a panel of confirmatory, as well as secondary and ternary, assays will be employed to identify high-confidence WRN inhibitors. Structure-activity relationships will be investigated for the top candidate inhibitor series through medchem expansion. These are the results of the primary screening campaign against the MLSMR. NIH Chemical Genomics Center [NCGC] NIH Molecular Libraries Probe Centers Network [MLPCN] MLPCN Grant: MH096530 Assay Submitter (PI): Robert Brosh, National Institute of Aging
# Three muL of reagents (buffer in columns 3 and 4 as negative controls; WRN at 20 nM final concentration in columns 1 and 2 as positive controls; columns 5-48 as test reactions) will be dispensed into a 1536-well Greiner black plate via solenoid-valve based nanoliter dispensers. Compounds (23 nL each in columns 5-48) and control (23 nL each in column 2 as dose-response) will be transferred via a Kalypsys pintool equipped with a 1536-pin array. Plates will be incubated for 15 min at room temperature, and then 1 µL of substrate (100 nM forked duplex oligonucleotide and 2 mM ATP final concentrations) will be added to start reaction, and plate will be transferred into a ViewLux high-throughput CCD imager where reaction progress is measured in kinetic mode using standard red-fluorescence optics (excitation filter 525 nm, emission filter 598 nm).
# % is set by controls: 0 for no effect and ±100 for the full control effect; potency is the fitted concentration of half-maximal effect.
SMILES,"activity change, negative = inhibition",Potency
COc1cc(O)c2c(=O)c3c(O)c(O)ccc3oc2c1OC,2.49%,–
C=C1C(=O)OC2C1CCC(C)=CCCC1(C)OC21 (configuration not stated),-21.4%,–
C#CCOCCOCCOCCNc1nc(N2CCN(C(=O)[C@H](CCC(=O)O)n3cc(C(N)CO)nn3)CC2)nc(N2CCN(C(=O)[C@H](Cc3ccc(O)cc3)n3cc(C(N)[C@H](C)CC)nn3)CC2)n1 (some centres not stated),9.57%,–
COc1ccc2c(c1)c(=Cc1ccc(N(C)C)cc1)c1cc(-c3ccccc3)[n+](C)n12,–,28.2 µM (active)
Cc1ccc(S(=O)(=O)NC[C@H]2O[C@@H](n3cnc4c(N)ncnc43)[C@H](O)[C@@H]2O)s1,1.49%,–
COc1ccccc1Cc1c(-c2ccc(Cl)cc2)nc2c3ccccc3ccn12,0.986%,–
Cc1ccc2c(NC(=O)C3CC3)cccc2n1,3.45%,–
CN(C)NC(=O)C(NC(=O)c1ccc(N)cc1)C12CC3CC(CC(C3)C1)C2 (configuration not stated),7.01%,–
CCc1ccc(N(CC(=O)NCc2cccnc2)S(=O)(=O)c2ccccc2)cc1,12.3%,–
CCc1ccc(CN(C)C(=O)CCc2nnc(-c3ccc(-c4ccccc4)cc3)o2)nc1,-8.97%,–
Cc1nnc(-c2ccc(Oc3ccc(C)c(C)c3)c([N+](=O)[O-])c2)o1,6.78%,–
Cc1c(CC(=O)N2CCN(C(=O)C3COc4ccccc4O3)CC2)c(=O)oc2c(O)c(O)ccc12 (configuration not stated),–,10 µM (active)
CCCCN(C=O)c1c(CC)nc2c(OCc3ccccc3C(=O)OC)cccn12,3.67% [at 57.1 µM],–
O=C1c2cccc3cccc(c23)C(=O)N1CCCCCc1n[nH]c(=S)o1,–,100 µM (active)
CCOCCC(=O)Nc1ccc2c(c1)c(=O)n(C)n2-c1ccc2ccccc2c1,-3.59%,–
COc1ccc(N(CC(=O)NCCSCc2cccc(Cl)c2)S(C)(=O)=O)cc1,1.93%,–
COc1ccc(Br)cc1/C=N/Nc1ccc(S(=O)(=O)Nc2ccccc2C(=O)O)cc1[N+](=O)[O-],–,39.8 µM (active)
CCOC(=O)N1CCN(C(=O)c2ccc(CN(c3ccc(C)c(C)c3)S(C)(=O)=O)cc2)CC1,2.1%,–
C#CCOCCOCCOCCNc1nc(N2CCN(C(=O)[C@H](CCCCN)n3cc([C@@H](N)C(C)CC)nn3)CC2)nc(N2CCN(C(=O)[C@H](Cc3ccc(O)cc3)n3cc([C@@H](N)C(C)CC)nn3)CC2)n1 (some centres not stated),-8.56%,–
CC(C)C1N=C2c3ccccc3N=C(SCC(=O)c3ccc(O)c(O)c3)N2C1=O (configuration not stated),–,17.8 µM (active)
Cc1nnsc1S(=O)(=O)Cc1ccccc1Cl,6.13%,–

SMILES,"activity change, negative = inhibition",Potency
CCCCn1c(SCc2ncc(-c3ccccc3)o2)nc2cc(S(N)(=O)=O)ccc21,-6.83%,–
CC(C)c1ccc(NC(=O)CCN2C(=O)c3ccc([N+](=O)[O-])cc3C2=O)cc1,12.3%,–
COc1ccc(CNC(=O)/C(C#N)=C/c2cccc(OC)c2OC)cc1,-7.89%,–
CN(C)c1nc(Nc2ccc(Cl)c(Cl)c2)nc(N(C)C)n1,–,79.4 µM (active)
C#CCOCCOCCOCCNc1nc(N2CCN(C(=O)C([C@@H](C)CC)n3cc(C(N)COC(=O)C(F)(F)F)nn3)CC2)nc(N2CCN(C(=O)[C@H](CCCCN)n3cc(C(N)CC(C)C)nn3)CC2)n1 (some centres not stated),5.35%,–
CCCCCCCNc1nc(Cl)nc(NCCO)n1,10.9%,–
O=C(CC1SC(N2CCOCC2)=NC1=O)Nc1ccccc1F (configuration not stated),6.19%,–
CCN(CC)CC(=O)Nc1sc2c(c1C(=O)c1ccccc1C)CCC2,-17.1%,–
O=C1NC[C@H](CCCCN2CCN(CCc3ccccc3)C(=O)C2=O)N(CC2CCCCC2)C1=O,3.05%,–
CN1CCN(C(=O)c2ccc(-c3cc4nc(NCc5cccnc5)n(C)c(=O)c4s3)cc2)CC1,8.93%,–
CC(O)CN(Cc1ccc(Cl)cc1)CC(C)O (configuration not stated),-5.28%,–
COC(=O)[C@@]1(Cc2ccc(OC)cc2)[C@H]2c3cc(C(=O)N4CCCC4)n(Cc4ccc(OC(F)(F)F)cc4)c3C[C@H]2CN1C(=O)c1ccccc1,-10.4%,–
CC1CCCN(CCCNC(=O)CN2C(=O)COc3ccc(S(=O)(=O)N4CCOCC4)cc32)C1 (configuration not stated),-5.24%,–
CCOC(=O)COc1cc(OCC(=O)OCC)c2c(=O)cc(-c3ccccc3)oc2c1,1.62%,–
Cc1cccc(CN2CCN(C3CN(Cc4cn(Cc5cc(C)cc(C)c5)nn4)S(=O)(=O)C3)CC2)c1 (configuration not stated),-9.29%,–
CCN1CCC(O)(/C=C/c2ccc(C)cc2)C(C(=O)/C=C/c2ccc(C)cc2)C1 (configuration not stated),–,14.1 µM (active)
CCC(C)CN1C(=O)CSCC1(C)C(=O)NCc1ccccc1 (configuration not stated),-3.61%,–
O=c1nc2s/c(=C\c3ccco3)c(=O)n2nc1Cc1ccccc1,–,35.5 µM (active)
O=C(Nc1ccc(S(=O)(=O)N2CCOCC2)cc1)C1CCN(S(=O)(=O)c2ccc(Cl)cc2)CC1,-7.36%,–
COCCNC(=O)Nc1ccc2nc(-c3ccco3)c(-c3ccco3)nc2c1,–,14.1 µM (active)
C#CCOCCOCCOCCNc1nc(N2CCN(C(=O)[C@H](CO)n3cc([C@@H](N)C(C)C)nn3)CC2)nc(N2CCN(C(=O)[C@H](CCC(=O)O)n3cc([C@@H](N)[C@H](C)CC)nn3)CC2)n1,-2.38%,–
